Rows were chosen to be rich in hits. Some 3.9% of all compounds tested hit in one or more screens of this group.
H9c2 protect – cardioprotection against H2O2-induced cell death, primary screen, uHTS, H9c2 cells, ATPLite luminescence; AID 588492, 2011; 0.63% of 360,000 active; protection from H2O2 cell death, % at 20 µM; H9c2 cardiomyocytes, H2O2 injury protection, 2 h;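 active = compounds giving at least 50% protection of heart cells from peroxide-induced death in the single-dose screen, raw or plate-pattern-corrected value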;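 also: 0% = DMSO wells with peroxide and 100% = DMSO wells without peroxide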
NTR1 agonist – agonists of human NTR1, primary screen, imaging, U2OS cells, beta-arrestin-GFP, high content | AID 493036, 2011 | NTR1-U2OS beta-arrestin-GFP spot imaging, agonist mode | 0.17% of 330,000 active | activation, % at 20 µM;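 active = activation at or above 40% of the spot to cytoplasm intensity ratio, with at least 20 cells analyzed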;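 also: 0% = DMSO without peptide and 100% = 100 nM NTR1 peptide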
Target sequence (P30989 whole entry, looked up): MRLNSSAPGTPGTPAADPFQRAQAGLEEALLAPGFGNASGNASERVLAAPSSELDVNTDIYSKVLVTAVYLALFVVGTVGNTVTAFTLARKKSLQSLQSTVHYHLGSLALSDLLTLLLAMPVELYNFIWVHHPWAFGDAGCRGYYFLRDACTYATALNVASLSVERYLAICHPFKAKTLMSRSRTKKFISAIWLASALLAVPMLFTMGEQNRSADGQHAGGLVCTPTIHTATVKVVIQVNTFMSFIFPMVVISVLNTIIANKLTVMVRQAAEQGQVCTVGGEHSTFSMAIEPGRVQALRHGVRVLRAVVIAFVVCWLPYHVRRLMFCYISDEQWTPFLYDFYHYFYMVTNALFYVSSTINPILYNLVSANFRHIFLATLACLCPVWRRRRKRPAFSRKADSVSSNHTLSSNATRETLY
ALR inh – inhibitors of human ALR sulfhydryl oxidase, primary screen, biochemical, H2O2 detection, HRP-luminol luminescence, single point; purified ALR, DTT oxidation; inhibition, % (no concentration beside the values); 3.8% of 290,000 active; AID 485317, 2010;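 active = mean replicate inhibition above about 79%, with every replicate also reaching it, limit read from the data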
UBC9 SUMO inh – inhibitors of in vitro SUMOylation cascade, primary screen, biochemical, HTRF, uHTS. SUMO-conjugating enzyme UBC9 (Homo sapiens), P63279. HTRF SUMOylation assay, SAE1/SAE2 + UBC9. inhibition, % at 35 µM. 0.36% of 290,000 active. AID 2006, 2009; in the data active = inhibition above about 50%, passing the limit was not always enough
Starred values were filed as active, the others as inactive; nt = not tested or not shown.

SMILES	H9c2 protect	NTR1 agonist	ALR inh	UBC9 SUMO inh
O=C(CSc1nc2[nH]c(=O)cc(O)c2s1)Nc1nncs1	3	nt	nt	nt
Cc1ccc(-c2cn(S(=O)(=O)c3ccc(C)cc3)nc2N)cc1	-12	4	nt	-9
O=C(NCCN1CCc2ccccc2C1)Nc1ccc([N+](=O)[O-])cc1	-6	4	nt	58*
O=C(NCc1ccccc1Br)c1ccco1	-3	1	2	-5
O=c1[nH][nH]c(C(F)(F)F)c1C=Nc1ccccc1	10	1	3	17
C=CCn1c(SCC(=O)Nc2sccc2C(N)=O)nc2sc(C)c(C)c2c1=O	-10	4	-1	nt
Cc1ccc(-c2n[nH]c(=O)c3ccccc23)cc1S(=O)(=O)N(C)C	26	0	-2	-2
O=C(O)c1ccc(/C=C2\SC(=S)N(NC(=O)c3ccccc3)C2=O)cc1	4	0	19	4
O=S(=O)(Nc1ccc(N2CCOCC2)cc1)c1cccs1	0	3	98*	14
COc1ccc(S(=O)(=O)NCCSCc2ccccc2C)cc1Br	-19	0	98*	4
CC(C)C(=O)Nc1nnc(NC(=S)Nc2ccccc2)s1	-12	-2	82*	-2
CCOc1ccc(NC(=O)COC(=O)Cn2cnnn2)cc1OCC	-3	0	-4	-9
Cc1ccc(NC(=O)c2oc3ccccc3c2COC(C)C)cc1S(=O)(=O)N1CCOCC1	13	3	-12	nt
CC(=O)c1c(C)oc2ccc(N(C(=O)C3CCCCC3)S(=O)(=O)c3cc([N+](=O)[O-])ccc3C)cc12	0	1	nt	0
O=C(CC1OC(=O)c2ccccc21)Nc1cc(Cl)ccc1N1CCCC1 (stereo not given)	-1	-1	97*	nt
O=C(CCN1CCCCC1)NNC(=S)NC(=O)c1ccc(Br)cc1	16	0	99*	-15
O=C(Nc1ccccc1)c1nc[nH]c1C(=O)NCCNC(=O)c1[nH]cnc1C(=O)Nc1ccccc1	52*	-1	4	nt
O=C(N/N=C\c1cccc(Cl)c1)c1ccc(Cn2cccn2)o1	-3	0	88*	7
O=c1[nH]nc(Cc2ccccc2)c2ccccc12	64*	1	-16	-1
C/C(=N\NC(=O)c1cc(O)ccc1O)c1cccc(NC(=O)c2cccc(Cl)c2)c1	19	0	90*	15
COc1ccccc1-c1cc(C(F)(F)F)nc(S(C)(=O)=O)n1	-36	15	91*	9
CC(C)N1CCCC(CNC(=O)CCc2nnc(CCCCc3ccccc3)o2)C1 (stereo not given)	-4	0	-3	-4
Cc1cccc(-n2c(O)c(C=Nc3cc(O)ccc3C)c3ccccc3c2=O)n1	28	4	nt	16
COc1ccc(CNC(=O)CS(=O)Cc2nc(-c3ccc(OC)c(OC)c3)oc2C)cc1 (stereo not given)	1	0	99*	-6
COc1cccc(OC)c1C(=O)Nn1c(C2CCC2)nc2ccccc2c1=O	11	-2	-14	-6
SMILES	H9c2 protect	NTR1 agonist	ALR inh	UBC9 SUMO inh
COCCNc1nnc(SCC(=O)NC(=O)c2ccccc2OC)s1	17	2	0	8
CCCOC(=O)c1ccc(Oc2c(-c3ccc(O)cc3O)n[nH]c2C)cc1	-14	40	48	-21
CCN1CCN(CC(=O)N2N=C(c3cccs3)CC2c2ccc(OC)cc2)C(=O)C1=O (stereo not given)	-1	-2	nt	18
Cn1ccnc1SCC(=O)Nc1ccccc1	5	2	99*	-20
Cc1cc([N+](=O)[O-])nn1CCCC(=O)N1CCN(c2ccccc2)CC1	2	0	98*	-4
CC(C)(C)c1ccc(S(=O)(=O)NC(=O)C2(C)CCN2C(=O)C2(c3ccccc3)CC2)cc1 (stereo not given)	4	nt	nt	nt
COc1ccc([N+](=O)[O-])cc1NC(=O)CSCc1ccccc1	0	2	-9	-13
Cc1ccccc1SCC(=O)OCC(=O)Nc1ccc(N(C)C)cc1	-6	-1	99*	-4
COc1ccccc1NC(=O)c1sc2ncn(CC(=O)Nc3ccccc3)c(=O)c2c1C	-12	2	nt	51*
CCC(ONc1ccccc1C(F)(F)F)(C(=O)NN(C)C)c1ccccc1 (stereo not given)	53*	4	-5	nt
COc1ccc(OC)c(C(=O)N2CCCC(Nc3ccc(F)cc3)C2)c1 (stereo not given)	-2	2	94*	-2
Cc1ccc(-c2ccc(C)c(N)c2C)c(C)c1N	-7	-1	83*	13
